Experimental data reported in PubChem BioAssay AID1159580 (chemical genetic matrix, 2015).
Hit rate of the full screen: of about 5,500 compounds, about 2,000 (36%) were called active. About 18% were inconclusive and are not listed. No stated cut-off is given here; in the data, active means normalized growth mostly below about 0.91 (no sharp cut-off); inconclusive means no clear call, values can overlap the other calls; inactive means mostly above about 0.92. Some of the results follow.

Experiment: chemical genetic growth profiling, strain panel (AID 1159580);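 further: tested at 20 µM; growth read once vehicle control cultures reached saturation at 30 °C; 1 = growth at the plate median or of vehicle wells; lower values mean less growth of the strain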
Conditions: growth OD

Measured: normalized growth

COP(N)(=O)SC (configuration not stated)
inactive: S. cerevisiae deletion strains, locus YJR075W, strain HOC1, hits give low values 1.01 | S. cerevisiae deletion strains, locus YKL009W, strain mrt4, hits give low values 1 | S. cerevisiae deletion strains, locus YKL068W, hits give low values 0.999 | S. cerevisiae deletion strains, locus YKL085W, strain MDH1 (second series), hits give low values 1 | S. cerevisiae deletion strains, locus YKL085W, strain MDH1, hits give low values 1 | S. cerevisiae deletion strains, locus YKL160W, strain elf1, hits give low values 0.995 | S. cerevisiae deletion strains, locus YKL190W, strain CNB1, hits give low values 1 | S. cerevisiae deletion strains, locus YKR001C, strain vps1, hits give low values 1.03 | S. cerevisiae deletion strains, locus YKR026C, strain gcn3, hits give low values 0.995 | S. cerevisiae deletion strains, locus YKR091W, strain srl3, hits give low values 1 | S. cerevisiae deletion strains, locus YLL001W, strain dnm1, hits give low values 0.981 | S. cerevisiae deletion strains, locus YLL026W, hits give low values 0.996 | S. cerevisiae deletion strains, locus YLL041C, strain sdh2, hits give low values 1 | S. cerevisiae deletion strains, locus YLR027C, strain aat2, hits give low values 0.999 | S. cerevisiae deletion strains, locus YLR039C, strain RIC1, hits give low values 1.04 | S. cerevisiae deletion strains, locus YLR058C, strain SHM2, hits give low values 1.01 | S. cerevisiae deletion strains, locus YLR102C, strain apc9, hits give low values 1.02 | S. cerevisiae deletion strains, locus YLR113W, strain HOG1, hits give low values 0.963 | S. cerevisiae deletion strains, locus YLR221C, strain rsa3, hits give low values 0.991 | S. cerevisiae deletion strains, locus YLR258W, strain gsy2, hits give low values 1.01 | S. cerevisiae deletion strains, locus YLR262C, strain YPT6 (second series), hits give low values 1.01 | S. cerevisiae deletion strains, locus YLR262C, strain YPT6, hits give low values 1.02 | S. cerevisiae deletion strains, locus YLR268W, strain sec22, hits give low values 1.01 | S. cerevisiae deletion strains, locus YLR320W, strain mms22, hits give low values 1.01 | S. cerevisiae deletion strains, locus YLR330W, strain CHS5, hits give low values 1 | S. cerevisiae deletion strains, locus YLR342W, strain FKS1 (second series), hits give low values 1.03 | S. cerevisiae deletion strains, locus YLR342W, strain FKS1, hits give low values 1.01 | S. cerevisiae deletion strains, locus YLR357W, strain rsc2, hits give low values 1.02 | S. cerevisiae deletion strains, locus YLR370C, strain arc18, hits give low values 1.01 | S. cerevisiae deletion strains, locus YLR371W, strain rom2, hits give low values 1.02 | S. cerevisiae deletion strains, locus YLR384C, strain iki3, hits give low values 1 | S. cerevisiae deletion strains, locus YLR418C, strain cdc73, hits give low values 1.01 | S. cerevisiae deletion strains, locus YML016C, strain PPZ1, hits give low values 0.992 | S. cerevisiae deletion strains, locus YML032C, strain rad52, hits give low values 1.03 | S. cerevisiae deletion strains, locus YML120C, strain ndi1, hits give low values 1 | S. cerevisiae deletion strains, locus YML124C, strain tub3, hits give low values 1.01 | S. cerevisiae deletion strains, locus YMR058W, strain fet3, hits give low values 1.01 | S. cerevisiae deletion strains, locus YMR078C, strain ctf18, hits give low values 1.02 | S. cerevisiae deletion strains, locus YMR125W, strain sto1, hits give low values 1.01 | S. cerevisiae deletion strains, locus YMR129W, hits give low values 0.992 | S. cerevisiae deletion strains, locus YMR205C, strain PFK2, hits give low values 1.02 | S. cerevisiae deletion strains, locus YMR223W, strain ubp8, hits give low values 1.02 | S. cerevisiae deletion strains, locus YMR231W, strain pep5, hits give low values 1.01 | S. cerevisiae deletion strains, locus YMR263W, strain SAP30, hits give low values 0.994 | S. cerevisiae deletion strains, locus YMR307W, strain GAS1, hits give low values 1.02 | S. cerevisiae deletion strains, locus YNL067W, strain RPL9B, hits give low values 0.99 | S. cerevisiae deletion strains, locus YNL071W, strain lat1, hits give low values 1 | S. cerevisiae deletion strains, locus YNL128W, strain TEP1, hits give low values 0.991 | S. cerevisiae deletion strains, locus YNL153C, strain GIM3, hits give low values 0.996 | S. cerevisiae deletion strains, locus YNL183C, strain NPR1, hits give low values 0.985 | S. cerevisiae deletion strains, locus YNL209W, strain ssb2, hits give low values 1 | S. cerevisiae deletion strains, locus YNL233W, strain BNI4, hits give low values 0.992 | S. cerevisiae deletion strains, locus YNL248C, strain rpa49, hits give low values 0.969 | S. cerevisiae deletion strains, locus YNL250W, strain rad50, hits give low values 1.01 | S. cerevisiae deletion strains, locus YNL271C, strain bni1, hits give low values 1.01 | S. cerevisiae deletion strains, locus YNL298W, strain CLA4, hits give low values 1.02 | S. cerevisiae deletion strains, locus YNL307C, strain MCK1, hits give low values 1.03 | S. cerevisiae deletion strains, locus YNL322C, strain KRE1 (second series), hits give low values 1 | S. cerevisiae deletion strains, locus YNL322C, strain KRE1, hits give low values 0.999 | S. cerevisiae deletion strains, locus YNR049C, strain mso1, hits give low values 0.996 | S. cerevisiae deletion strains, locus YNR052C, strain pop2, hits give low values 1.02 | S. cerevisiae deletion strains, locus YOL006C, strain TOP1, hits give low values 1.03 | S. cerevisiae deletion strains, locus YOL012C, strain htz1 0.95 | S. cerevisiae deletion strains, locus YOL147C, strain pex11, hits give low values 1.02 | S. cerevisiae deletion strains, locus YOR001W, strain rrp6, hits give low values 0.979 | S. cerevisiae deletion strains, locus YOR061W, strain CKA2, hits give low values 0.994 | S. cerevisiae deletion strains, locus YOR069W, strain VPS5, hits give low values 1 | S. cerevisiae deletion strains, locus YOR070C, strain gyp1, hits give low values 1.01 | S. cerevisiae deletion strains, locus YOR080W, strain dia2, hits give low values 1 | S. cerevisiae deletion strains, locus YOR083W, strain WHI5, hits give low values 0.999 | S. cerevisiae deletion strains, locus YOR106W, strain vam3, hits give low values 0.993 | S. cerevisiae deletion strains, locus YOR136W, strain idh2, hits give low values 1.01 | S. cerevisiae deletion strains, locus YOR144C, strain elg1, hits give low values 1.01 | S. cerevisiae deletion strains, locus YOR184W, strain ser1, hits give low values 1.03 | S. cerevisiae deletion strains, locus YOR231W, strain MKK1, hits give low values 1.05 | S. cerevisiae deletion strains, locus YOR265W, strain rbl2, hits give low values 1.01 | S. cerevisiae deletion strains, locus YOR270C, strain vph1, hits give low values 0.987 | S. cerevisiae deletion strains, locus YOR290C, strain snf2, hits give low values 1 | S. cerevisiae deletion strains, locus YOR316C, strain cot1, hits give low values 1.01 | S. cerevisiae deletion strains, locus YPL051W, strain arl3, hits give low values 1 | S. cerevisiae deletion strains, locus YPL055C, strain LGE1, hits give low values 0.984 | S. cerevisiae deletion strains, locus YPL078C, strain atp4, hits give low values 0.986 | S. cerevisiae deletion strains, locus YPL106C, strain sse1, hits give low values 1 | S. cerevisiae deletion strains, locus YPL240C, strain hsp82, hits give low values 1 | S. cerevisiae deletion strains, locus YPL241C, strain CIN2, hits give low values 0.994 | S. cerevisiae deletion strains, locus YPL256C, strain CLN2, hits give low values 1.06 | S. cerevisiae deletion strains, locus YPR119W, strain clb2, hits give low values 1.01 | S. cerevisiae deletion strains, locus YPR141C, strain kar3, hits give low values 1.01 | S. cerevisiae deletion strains, locus YPR163C, strain tif3, hits give low values 1.02 | S. cerevisiae deletion strains, locus YPR167C, strain met16, hits give low values 1.01 | S. cerevisiae deletion strains, strain wtn01, hits give low values 1.01 | S. cerevisiae strains, strain wild type, hits give low values 0.996
